The whole screen tested about 220,000 compounds, of which about 910 (0.41%) were called active.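 The calls were made as follows: active = primary inhibition above the hit cutoff, then over 50% inhibition at one or more dose response concentrations (cut at about 23% in these data, passing the limit was not always enough); inconclusive = conflicting primary data, or primary hits not chosen for dose response; inactive = low primary inhibition, or under 50% at every dose.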 What follows is part of a selection rich in actives, with near analogues and random picks from the rest. Potency and affinity values are given separately.
What follows are molecules tested against Aminopeptidase N (Plasmodium falciparum (isolate 3D7)) (UniProt O96935) (assay: P. falciparum M1AAP inhibitors, biochemical, fluorogenic H-Leu-NHMec substrate, 1536-well (AID 1445;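 also: plate controls were DMSO full reaction for no effect and no enzyme background for full effect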)). Conditions: recombinant M1AAP, H-Leu-NHMec fluorogenic kinetic assay; at 30 µM, stronger effect = higher value unless noted.
Chain of Aminopeptidase N (Plasmodium falciparum (isolate 3D7)) (O96935 whole entry, looked up): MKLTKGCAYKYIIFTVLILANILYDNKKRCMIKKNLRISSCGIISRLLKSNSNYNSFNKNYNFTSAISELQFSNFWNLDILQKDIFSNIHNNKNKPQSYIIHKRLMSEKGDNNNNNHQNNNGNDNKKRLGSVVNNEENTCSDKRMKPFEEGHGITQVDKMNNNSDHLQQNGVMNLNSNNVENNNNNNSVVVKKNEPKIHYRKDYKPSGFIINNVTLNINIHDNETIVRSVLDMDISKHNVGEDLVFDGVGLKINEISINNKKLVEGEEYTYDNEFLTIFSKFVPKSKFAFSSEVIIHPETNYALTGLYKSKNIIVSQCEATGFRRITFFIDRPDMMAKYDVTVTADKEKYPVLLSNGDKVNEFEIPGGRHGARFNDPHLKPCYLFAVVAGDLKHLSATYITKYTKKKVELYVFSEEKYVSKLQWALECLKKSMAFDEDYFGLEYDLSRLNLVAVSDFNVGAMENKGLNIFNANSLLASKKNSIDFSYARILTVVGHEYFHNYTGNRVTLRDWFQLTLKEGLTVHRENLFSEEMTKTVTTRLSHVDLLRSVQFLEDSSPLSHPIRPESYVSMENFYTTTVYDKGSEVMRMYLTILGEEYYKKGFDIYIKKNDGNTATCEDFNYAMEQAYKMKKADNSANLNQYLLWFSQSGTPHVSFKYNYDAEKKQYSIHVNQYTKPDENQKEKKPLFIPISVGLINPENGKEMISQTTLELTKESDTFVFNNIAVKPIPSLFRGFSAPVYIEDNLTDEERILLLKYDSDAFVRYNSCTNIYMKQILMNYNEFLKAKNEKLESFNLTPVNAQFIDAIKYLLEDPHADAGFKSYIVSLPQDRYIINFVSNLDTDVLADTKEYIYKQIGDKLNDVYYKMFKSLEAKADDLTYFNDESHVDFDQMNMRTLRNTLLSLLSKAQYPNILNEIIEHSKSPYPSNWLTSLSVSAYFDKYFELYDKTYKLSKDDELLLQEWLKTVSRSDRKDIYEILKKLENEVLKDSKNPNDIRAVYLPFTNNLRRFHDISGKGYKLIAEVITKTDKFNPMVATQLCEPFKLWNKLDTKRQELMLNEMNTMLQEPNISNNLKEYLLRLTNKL

Compound	inhibition
COc1ccc(N=Cc2cc(Cc3ccccc3Cl)cc([N+](=O)[O-])c2O)cc1OC	10.4% (inactive)
Cc1ccnc(NS(=O)(=O)c2ccc(NC(=O)c3cncc(Br)c3)cc2)n1	-0.33% (inactive)
COc1cccc(NS(=O)(=O)c2ccc(OC)c(OC)c2)c1	8.68% (inactive)
COc1ccc(OC)c2sc(NC(=O)c3ccc(S(=O)(=O)N(C)C)cc3)nc12	23.5% (active)
Cc1ccccc1CSc1nn2c(=O)c(C)nnc2s1	1.72% (inactive)
COC(=O)Cc1c(C)c2ccc(OCC(C)=O)c(C)c2oc1=O	14.3% (inactive)
Cc1ccccc1C(=O)NC1CCN(CC(=O)Nc2ccc3c(c2)OCO3)CC1	10.9% (inactive)
O=C(CSc1nc2ccsc2c(=O)n1Cc1ccccc1)NCc1ccco1	-0.89% (inactive)
COc1ccc(/C(N)=N/OC(=O)c2ccc3c(c2)OCO3)cc1OC	1.74% (inactive)
Cn1c(CNC(=O)c2ccccc2)nnc1SCC(=O)Nc1nccs1	0.84% (inactive)
CCCn1nc2cc(C(=O)NC3CCc4ccccc43)ccc2c1OCC (stereo not drawn)	4.98% (inactive)
CCCc1cc(=O)oc2cc(C)c(CN3CCCC3)c(O)c12	13.2% (inactive)
NC(=O)N/N=C/c1ccc(-c2ccc([N+](=O)[O-])cc2)o1	2.91% (inactive)
O=C(NCc1cccs1)C1CCN(S(=O)(=O)c2cccc3cccnc23)CC1	45.9% (active)
COc1cc(/C=C2/NC(=O)N(Cc3ccccc3F)C2=O)cc(OC)c1O	11% (inactive)
COc1ccccc1C(=O)Nn1c(C2CCC2)nc2ccccc2c1=O	28.5% (inactive)
CN(C)S(=O)(=O)c1ccc(N2CCOCC2)nc1	8.35% (inactive)
CC(C(=O)Nc1ccc(N2CCOCC2)cc1)N1C(=O)c2ccccc2C1=O (stereo not drawn)	4.39% (inactive)
CCN(CC)CC(C)CNC(=O)CN1C(=O)CSc2ccc(S(=O)(=O)N3CCOCC3)cc21 (stereo not drawn)	8.54% (inactive)
O=C(Nc1ccc2oc(-c3ccccc3)nc2c1)c1ccccc1F	4.36% (inactive)
COc1ccc(/C=N/NC(=S)Nc2ccccc2)cc1COc1ccc(Br)cc1	5.9% (inactive)
CC1(C)Oc2ccc3ccc(=O)oc3c2-c2cnoc21	50.2% (inactive)
COc1cc2c(cc1OC)C(c1cccs1)NCC2 (stereo not drawn)	0.84% (inactive)
O=C(Nn1c(C2CC2)nc2ccccc2c1=O)c1ccco1	81.6% (active)

Compound	inhibition
O=C(Cc1ccc(-c2ccccc2)cc1)NCc1ccccc1	-0.4% (inactive)
O=C(Nc1cccc(O)c1)c1cnn2cccnc12	13.6% (inactive)
O=C(N/N=C\c1ccc([N+](=O)[O-])o1)C1COc2ccccc2O1 (stereo not drawn)	15.2% (inactive)
Cn1c(=O)c(C(=O)COC(=O)c2cc(-c3ccccc3)nc3ccccc23)c(N)n(Cc2ccccc2)c1=O	3.89% (inactive)
C/C(=N\NC(=O)CCn1nnc2ccccc21)c1cccs1	0% (inactive)
Cc1ccc(C(=O)NC(=S)NCC2CCCO2)cc1Br (stereo not drawn)	3.05% (inactive)
COC(=O)c1ccc(COc2ccc(/C=C(\C#N)c3nc4ccccc4[nH]3)cc2OC)o1	12.6% (inactive)
Cc1ccc2nc(-c3ccc(SCC(=O)N4CCc5ccccc54)nc3)[nH]c2c1	4.65% (inactive)
Cc1noc(NS(=O)(=O)c2ccc(NC(=O)c3ccc(N4C(=O)c5ccccc5C4=O)cc3)cc2)c1C	-1.13% (inactive)
O=C(Cn1cc(C(F)(F)F)ccc1=O)N/N=C/c1ccccc1O	1.53% (inactive)
C=CCn1c(COc2ccccc2)nnc1SCC(=O)O	0.9% (inactive)
CSc1nc(N(CCO)CCO)c2sc3nc(-c4ccco4)c4c(c3c2n1)CCC4	27.5% (active)
CCOC(=O)Cc1nnc(NC(=O)CSc2nnc3c4ccccc4n(C(C)C)c3n2)s1	10.5% (inactive)
CNNC(=O)C(=O)NNS(=O)(=O)c1ccccc1	4.63% (inactive)
Cc1c(Cc2ccccc2)c(=O)oc2c(O)c(O)ccc12	17.1% (inactive)
CSc1nnc(-c2ccccc2N=Cc2c(C)[nH]n(-c3ccccc3)c2=O)c(=O)[nH]1	11.9% (inactive)
COc1cccc(C(=O)/C(C#N)=N/Nc2cccc(-c3ccnc(C)n3)c2)c1	8.84% (inactive)
Cc1ccc(Nc2nnc(SCC(=O)NC(Cc3c[nH]c4ccccc34)C(=O)O)s2)cc1 (stereo not drawn)	22% (inactive)
CN(C)c1ccc(NC(=O)Cn2c(=O)n(Cc3ccccc3)c(=O)c3ccccc32)cc1	10.9% (inactive)
CCN(CC)NC(=S)Nc1ccccc1	-2.71% (inactive)
CC(Sc1ccc(Cl)cc1)C(=O)Nc1ccccc1C(=O)N1CCOCC1 (stereo not drawn)	-3.03% (inactive)
CC(C)c1ccc(-c2nnc(N)s2)cc1	-1.69% (inactive)
CCOCCCNC(=O)CCC(=O)NNc1nc2ccccc2c2nc(C)nn12	1.55% (inactive)
Cc1cc(C)nc(NS(=O)(=O)c2ccc(N3C(=O)c4ccccc4C3=O)cc2)n1	0.35% (inactive)

Reference: PubChem BioAssay AID1445 (SRMLSC, 2008)
